Assay outcomes: PubChem, National Center for Advancing Translational Sciences (NCATS)
Rows were chosen to be rich in hits. Some 7.5% of all compounds tested hit in one or more screens of this group.
FMDV antiviral – foot and mouth disease virus antiviral activity. FMDV antiviral cell-based qHTS. Potency, µM (titrated, usually from 57.9 µM), for the others: at the highest dose activity change, negative = inhibition, usual class: inhibitors. 1.2% of 410,000 active. AID 1159524; calls by dose curve; tested in HEK293T cells; further: read-out not given here; potency means the concentration at half of the fitted maximal effect; nearly all actives have a fitted effect of over 45% in size
HCMV antiviral – inhibitors of human cytomegalovirus. HFF cells, HCMV-luciferase reporter, 72 h; active compounds read low. 4.5% of 410,000 active. activity change, negative = inhibition, % at 57.5 µM; in the data active means activity change below about -60%; inconclusive means no clear call, values can overlap the other calls; inactive means above about -39%
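Steps: HFFs plated, 16 h 37C; compounds added; HCMV-luciferase added to MOI 1 PFU/cell; 72 h 37C; OneGlo reagent, 5 min room temperature; luminescence read, normalized to controls.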
Vaccinia mCherry – vaccinia inhibition (mCherry reporter); Vaccinia virus mCherry reporter infection, fluorescence; Potency, µM (top dose mostly 36.5 µM), for the others: at the top dose activity change, negative = inhibition, usual class: inhibitors; 0.63% of 310,000 active; AID 720579; calls by dose curve; tested in A549 cells; further: potency means the concentration at half of the fitted maximal effect; nearly all actives have a fitted effect of over 35% in size
HCV inhibitor – blocks hepatitis C virus | 3.4% of 340,000 active | Potency, µM (titrated, usually from 41.8 µM), for inactives: top-dose activity change, negative = inhibition, actives largely listed as inhibitors | Huh7.5.1 HCVcc-Cre infection, luciferase reporter, 44 h; further: potency means the concentration at half of the fitted maximal effect
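Whole-lifecycle infectious HCVcc-Cre system; cells 1,000/well, compound then virus (~0.5 moi) added 4 h after plating, 44 h culture. Luciferase read 15 sec following 15 min substrate incubation, room temp.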
Giardia FBPA inh – Giardia lamblia aldolase inhibition | 0.71% of 290,000 active | purified Giardia FBPA | A8B2U2 | Potency, µM (doses to about 59.6 µM), inactives show at the highest dose activity, negative = inhibition, hits mostly inhibitors; further: potency means the concentration at half of the fitted maximal effect; nearly all actives have a fitted effect of over 55% in size
Target sequence (A8B2U2 whole entry, looked up): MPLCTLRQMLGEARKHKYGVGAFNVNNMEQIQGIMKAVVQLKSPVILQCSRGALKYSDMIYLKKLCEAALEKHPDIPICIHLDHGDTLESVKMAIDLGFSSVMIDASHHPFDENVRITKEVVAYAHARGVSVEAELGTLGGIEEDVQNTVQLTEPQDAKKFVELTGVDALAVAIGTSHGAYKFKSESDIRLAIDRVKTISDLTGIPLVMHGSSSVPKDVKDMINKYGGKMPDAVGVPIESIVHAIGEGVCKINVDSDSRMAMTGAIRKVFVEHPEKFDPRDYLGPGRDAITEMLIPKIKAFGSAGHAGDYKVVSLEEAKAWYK
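40 nM FBPA preincubated 10 min at RT with compound (up to 57.5 uM final), then substrate plus GAPDH/TPI/NAD/arsenate coupling and diaphorase/resazurin added. Fluorescence read after 20 min at RT, 525/598 nm.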
Vaccinia Venus – vaccinia inhibition (Venus reporter) | Vaccinia virus Venus reporter expression, fluorescence | Potency, µM (top dose mostly 36.5 µM), for inactives: at the highest dose activity change, negative = inhibition, actives largely listed as inhibitors | 0.46% of 330,000 active | AID 720580; calls by dose curve; tested in A549 cells; further: potency means the concentration at half of the fitted maximal effect; nearly all actives have a fitted effect of over 30% in size
The depositor's hits bear a star. Unless noted, the call rests on the fitted dose curve; in most records, active means well fitted curve in the direction sought with a large enough effect; inconclusive means small, poorly fitted or top-dose-only effect, or another doubt; inactive means no such curve, though single readings can be large; an effect the other way counts as inactive or inconclusive. On the % scale 0 is the no-effect control and ±100 the full control effect.

`O=C(Nc1ccc(Oc2cccnc2)nc1)c1ccc(C(F)(F)F)cc1` gave FMDV antiviral inconclusive, HCMV antiviral -71.7*, Vaccinia mCherry -14.9%, HCV inhibitor 2.24µM*, Giardia FBPA inh -16.2% and Vaccinia Venus -11.0%.
Cc1ccc(NS(=O)(=O)c2cccc(C(=O)N/N=C/c3c(C)nn(-c4ccccc4)c3N3CCCC3)c2)c(C)c1 was read as FMDV antiviral -16.6%, HCMV antiviral 33.1, Vaccinia mCherry -2.6%, HCV inhibitor 12.6µM*, Giardia FBPA inh 1.7% and Vaccinia Venus inconclusive.
`O=C(Nc1ccccc1)OCCOc1ccccc1` gave FMDV antiviral 17.1%, HCMV antiviral 42.3, HCV inhibitor 12.6µM* and Giardia FBPA inh -1.0%.
Screening Cc1ccc(/C([O-])=C(/C(=S)NCc2ccco2)[n+]2ccccc2)cc1 returned Giardia FBPA inh -23.7%.
COc1cc(OC)cc(C(=O)Nc2ccc(S(=O)(=O)Nc3ccccn3)cc2)c1 was read as FMDV antiviral 24.3%, HCMV antiviral -20.2, Vaccinia mCherry inactive, HCV inhibitor -3.8%, Giardia FBPA inh -0.3% and Vaccinia Venus -13.4%.
Screening Cc1nn(-c2ccccc2)c(C)c1C(=O)OCC(=O)c1c(N)n(CC(C)C)c(=O)n(C)c1=O returned FMDV antiviral 31.6µM*, HCMV antiviral -79.2*, HCV inhibitor 5.62µM* and Giardia FBPA inh -2.7%.
For O=C1N/C(=C/c2ccc(Br)s2)C(=O)N1c1ccccc1 the results were FMDV antiviral 9.2%, HCMV antiviral -62.0*, Vaccinia mCherry inactive, HCV inhibitor -1.6%, Giardia FBPA inh -2.0% and Vaccinia Venus -17.7%.
Screening O=C(Nc1ccccc1NC(=O)c1ccco1)c1ccccc1 returned FMDV antiviral inconclusive, HCMV antiviral 22.1, Vaccinia mCherry 7.5%, HCV inhibitor 6.5%, Giardia FBPA inh 12.6% and Vaccinia Venus -13.6%.
`Cc1cccc2c1-c1sc(C(=O)NCCc3ccc(Cl)cc3)cc1CO2` gave FMDV antiviral 0.0%, HCMV antiviral -87.1*, Vaccinia mCherry inconclusive and Vaccinia Venus inconclusive.
For COc1ccc2[nH]c3c(N4CCc5ccccc5C4)ncnc3c2c1 the results were FMDV antiviral 25.1µM*, HCMV antiviral -87.6*, Vaccinia mCherry inconclusive, HCV inhibitor inconclusive, Giardia FBPA inh -3.3% and Vaccinia Venus 14.1µM*.
CCCc1cc(C(N)=O)c(NC(=O)c2ccoc2C)s1 was read as FMDV antiviral 13.5%, HCMV antiviral 21.6, HCV inhibitor 7.08µM* and Giardia FBPA inh -3.1%.
Screening C/C(N)=C(/C#N)C(=O)CSc1nc2ccccc2c(=O)n1Cc1ccc(F)cc1 returned FMDV antiviral -12.3%, HCMV antiviral 0.0, HCV inhibitor -18.8% and Giardia FBPA inh -11.1%.
`O=C(O)c1ccc2cccnc2n1` gave FMDV antiviral -8.9%, HCMV antiviral inconclusive, Vaccinia mCherry inactive, HCV inhibitor 5.0%, Giardia FBPA inh 5.61µM* and Vaccinia Venus 11.9%.
`Cc1cccc(N2CCN(C(=O)c3ccc(Cl)c(S(=O)(=O)NCc4ccco4)c3)CC2)c1C` gave FMDV antiviral inconclusive, HCMV antiviral -1.8, Vaccinia mCherry inconclusive, HCV inhibitor 10µM*, Giardia FBPA inh 2.1% and Vaccinia Venus inconclusive.
Screening COc1cccc(CNC(=O)c2cnc(N3CCCCC3)c3ccccc23)c1 returned FMDV antiviral -19.8%, HCMV antiviral 23.3, Vaccinia mCherry -13.3% and Vaccinia Venus -7.8%.
For Cc1ccc(CN(C(=O)c2csnn2)C(C(=O)NC2CCCC2)c2cccnc2)cc1 (stereo not given) the results were FMDV antiviral 10.9%, HCMV antiviral 39.1, Vaccinia mCherry 14.1%, HCV inhibitor 4.4%, Giardia FBPA inh 9.0% and Vaccinia Venus -3.6%.
For Cc1ccc[n+](C2=C([O-])c3ccccc3C(=O)C2=O)c1 the results were HCMV antiviral 26.9.
